The panel holds about 79,000 compounds, 15% with a hit somewhere; the sample as a whole holds those more often. Cut-off read from the data, not from the text of the source: active = growth inhibition above about 70%; inactive = the rest.
Assays:
[1] = NCI Yeast Anticancer Drug Screen. Data for the rad50 strain (AID 155);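 note: 0% = growth of vehicle-only cultures of the same strain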; conditions: S. cerevisiae rad50 strain growth inhibition; at 50.0 µM; stronger effect = higher value
Outline: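 Readout: growth inhibition relative to vehicle-treated cultures. Compound exposure was carried out in a genetically defined yeast strain deficient in DNA damage repair.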

[2] = NCI Yeast Anticancer Drug Screen. Data for the mec2-1 strain (AID 157); conditions: S. cerevisiae mec2-1 strain, at 50.0 µM, stronger effect = higher value
Outline: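 Mutant yeast (mec2-1) grown with compound; growth inhibition relative to vehicle control reported.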

[3] = NCI Yeast Anticancer Drug Screen. Data for the sgs1 mgt1 strain (AID 161);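 note: 0% = growth of cultures given vehicle only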; conditions: S. cerevisiae sgs1 mgt1 strain, at 50.0 µM, stronger effect = higher value
Outline: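 Percent growth inhibition was derived by comparing compound-exposed mutant yeast with vehicle-exposed cultures. The strain carries alterations in DNA damage repair.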

[4] = NCI Yeast Anticancer Drug Screen. Data for the cln2 rad14 strain (AID 165);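 note: 0% = growth equal to vehicle treated cultures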; conditions: S. cerevisiae cln2 rad14 strain, at 50.0 µM, stronger effect = higher value
Outline: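 Readout is yeast growth inhibition versus vehicle-treated controls, using a strain with cln2 and rad14 alterations exposed to compound.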

[5] = NCI Yeast Anticancer Drug Screen. Data for the bub3 strain (AID 167); conditions: S. cerevisiae bub3 mutant strain, at 50.0 µM, stronger effect = higher value
Outline: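 Readout: yeast growth inhibition, expressed relative to vehicle-only wells. The test organism is a mutant strain from a panel with lesions in DNA repair or checkpoint genes.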

[6] = NCI Yeast Anticancer Drug Screen. Data for the mlh1 rad18 strain (AID 175); conditions: S. cerevisiae mlh1 rad18 strain growth inhibition; at 50.0 µM; stronger effect = higher value
Outline: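 Genetically defined yeast (DNA repair-deficient) exposed to compounds; growth inhibition determined relative to vehicle.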

Measured: growth inhibition

OC(CN1CCc2ccccc2C1)c1ccccc1 (stereo unspecified)
inactive: [1] 42.5% | [2] 8.05% | [3] 49% | [4] 27% | [5] 39.4% | [6] 35.8%

O=C1Oc2ccccc2C(=O)Oc2ccccc2C(=O)Oc2ccccc2C(=O)Oc2ccccc21
inactive: [1] -43.7% | [2] -38.6% | [3] -24.2% | [4] -8.25% | [5] -22.1% | [6] -29.6%

C=CCOc1cc2c(cc1Cc1cc(OC)c(OC)c(OC)c1)OCO2
inactive: [1] 22.9% | [2] -20.8% | [3] 49.6% | [4] 9.85% | [5] 37.6% | [6] 55.2%

CCCCCCCCN1CSC(=S)N(c2ccc3[nH]c(=S)sc3c2)C1
inactive: [1] 48.9% | [2] 17.6% | [3] 34% | [4] 27.9% | [5] 5.2% | [6] 35.5%

CCOC(=O)c1sc(N)nc1O
inactive: [1] -5.5% | [2] -0.3% | [3] -3.75% | [4] 5.85% | [5] 6.25% | [6] -8.8%

O=C(Sc1ccccn1)c1ccccc1
inactive: [1] 4.15% | [2] -14.3% | [3] -18.4% | [4] -8.05% | [5] -21.6% | [6] -37.1%

CC1(C)CC(=O)C(C(CCC2CCCCC2=O)C2C(=O)CC(C)(C)CC2=O)C(=O)C1 (stereo unspecified)
inactive: [1] 38.5% | [2] 7.95% | [3] 10% | [4] 1.95% | [5] 9.35% | [6] 19.6%

Cc1cc(Br)ccc1Br
inactive: [1] 34.6% | [2] 19.3% | [3] -1.75% | [4] -36.4% | [5] -4.3% | [6] 8.6%

Cc1n[nH]c(=S)n1NC=O
inactive: [1] -12.3% | [2] -6.3% | [3] -4.7% | [4] -20.2% | [5] -4.95% | [6] -15.8%

C/C(=N/NC(N)=S)c1ccc2ccccc2c1
inactive: [1] 17.4% | [2] 17.1% | [3] 43.8% | [4] 17.2% | [5] 28.9% | [6] 29.4%

CCCN(CCC)S(=O)(=O)c1ccc(NC(=O)OC2CCCCC2)cc1
inactive: [1] 37.1% | [2] 2.25% | [3] 23.6% | [4] 13.1% | [5] -4.7% | [6] 17.9%

COc1ccc(C2c3cc4c(cc3OC(N3CCOCC3)C2C)OCO4)cc1 (stereo unspecified)
inactive: [1] -12.4% | [2] -22.1% | [3] -20.2% | [4] -3.95% | [5] -32.9% | [6] -57.2%

O=C1CCCCCCCCCCC1
inactive: [1] -8.1% | [2] -62.7% | [3] -17.6% | [4] 15.2% | [5] -17.1% | [6] 3.1%

COC(=O)C1=C(C(=O)OC)C(C)(C)N=N1
inactive: [1] 14.2% | [2] 6.65% | [3] 12.7% | [4] -1.65% | [5] 16.1% | [6] 3.45%

Cn1c(=O)c2c(nc3sc4c(n32)C(=O)c2c(O)ccc(O)c2C4=O)n(C)c1=O
inactive: [1] 21.6% | [2] 30.2% | [3] 51.5% | [4] 55.2% | [5] 41% | [6] -7.2%

CC1(C)OC2C(=O)O[C@H](CO)C2O1 (stereo partly specified)
inactive: [1] -2.7% | [2] 9.5% | [3] -2.9% | [4] 24.6% | [5] 7.3% | [6] 16.4%

COc1cc(NCC2COc3c(ccc(OC)c3OC)C2=O)c([N+](=O)[O-])cc1OC (stereo unspecified)
inactive: [1] 9.35% | [2] 20.2% | [3] 8.15% | [4] 15.4% | [5] -5.3% | [6] 21.4%

Nc1nc2c(ncn2Cc2ccc(Cl)c(Cl)c2)c(=O)[nH]1
inactive: [1] -5.1% | [2] -7.4% | [3] -1.65% | [4] -10.1% | [5] -0.5% | [6] 2.55%

CCC/C(Cl)=N/OC(=O)Nc1cc(C(F)(F)F)ccc1OC
inactive: [1] -34.1% | [2] 17.6% | [3] 5.8% | [4] 8.5% | [5] 40.6% | [6] 21.3%

CC(C)NC(=O)c1ccc(CON)cc1
inactive: [1] 5.15% | [2] -9.7% | [3] 2.8% | [4] 23.5% | [5] 35% | [6] 9.8%

COc1ccccc1P(=O)(CCP(=O)(c1ccccc1)c1ccccc1OC)c1ccccc1 (stereo unspecified)
inactive: [1] 2.15% | [2] 15.5% | [3] 13.3% | [4] 13.5% | [5] -1.75% | [6] 9.5%

NC1=C(O)C(=O)C(c2ccc3c(c2)CCC3)O1 (stereo unspecified)
inactive: [1] -24.5% | [2] -14.7% | [3] -22.4% | [4] -12.6% | [5] -14% | [6] -9.1%

C=C(C)C(C)(C)n1[nH]c(=O)n(-c2ccccc2)c1=O
inactive: [1] 13.2% | [2] -0.05% | [3] -0.3% | [4] -23.1% | [5] -13.4% | [6] 0%

CCCCCNC(=O)c1csc(-c2csc(CCNC(C)=O)n2)n1
inactive: [1] -18.9% | [2] 4.85% | [3] 4.7% | [4] -26.1% | [5] 16.1% | [6] 3.8%

COc1ccc(/C=[N+](\[O-])[C@H](COCc2ccccc2)c2ccccc2)cc1
inactive: [1] 18.4% | [2] -18.3% | [3] 0.05% | [4] -1.6% | [5] 6.6% | [6] 4.3%

CC(C)NCC(C)(C)[N+](=O)[O-]
inactive: [1] 5.05% | [2] -8.55% | [3] 3.65% | [4] -4.1% | [5] 3.3% | [6] -0.95%

COc1cc2ccc(=O)oc2cc1O
inactive: [1] 14.6% | [2] 9.35% | [3] 9.05% | [4] 19.4% | [5] 16.4% | [6] 4.05%

Cc1cc(=O)oc2c(CNC(C(=O)O)C(C)C)c(O)ccc12 (stereo unspecified)
inactive: [1] 5.05% | [2] -15.9% | [3] -19.7% | [4] 7.5% | [5] -16.8% | [6] -6.4%

CCN1CCC(O)(c2ccc(Oc3ccc(F)cc3)cc2)C(C(=O)c2ccc(Oc3ccc(F)cc3)cc2)C1 (stereo unspecified)
inactive: [1] 20.1% | [2] 2.9% | [3] 14.6% | [4] 5.95% | [5] 5.65% | [6] 29.9%

CC(C)=C1C(=O)C[C@]2(C)C/C=C(\C)CC/C=C(\C)CC[C@@H]12
inactive: [1] 39.5% | [2] 40.9% | [3] 62.5% | [4] 46.2% | [5] 58.9% | [6] 38.8%

Cc1ccc(S(=O)C(C)C(Cl)c2ccccc2)cc1 (stereo unspecified)
inactive: [1] -3.6% | [2] 0.2% | [3] 5.6% | [4] 16.9% | [5] 11.7% | [6] 6.9%

CCOC(=O)c1ccc(NC(=O)Nc2cc(Cl)ccc2OC)cc1
inactive: [1] 4% | [2] 46.1% | [3] 21% | [4] -2.9% | [5] 34% | [6] 19.7%

COc1cc(C2c3cc4c(cc3OC(Nc3ccccc3)C2C)OCO4)cc(OC)c1OC (stereo unspecified)
inactive: [1] -12.7% | [2] 5.6% | [3] 2.95% | [4] -10.6% | [5] -6.5% | [6] 20.8%

CCCC(O)CNCc1ccc2ncccc2c1 (stereo unspecified)
inactive: [1] -20.4% | [2] -4.2% | [3] 2.1% | [4] -66.8% | [5] -4.35% | [6] -23.4%

CCn1c2ccccc2c2ccc(N=Cc3ccc4ccccc4c3)cc21
inactive: [1] 5.65% | [2] -2.3% | [3] -7.3% | [4] -14% | [5] 14.3% | [6] 1.3%

COc1ccc(-n2[nH]nc(C(N)=O)c2=O)cc1
inactive: [1] 7.6% | [2] -2.5% | [3] -33.4% | [4] -22.6% | [5] -24.6% | [6] -65%

CN(C)c1ccc(CC2Cc3ccccc3C2O)cc1 (stereo unspecified)
inactive: [1] 6.75% | [2] -6.55% | [3] 10.2% | [4] -11.7% | [5] 12.3% | [6] 5.9%

COC(=O)c1ccc(OC)cc1O
inactive: [1] 1.5% | [2] 1.8% | [3] -13.4% | [4] -19.9% | [5] 3.2% | [6] -2%

Cc1[nH]c(/N=C/c2ccc(N(C)C)cc2)c(C#N)c1C
inactive: [1] -10.1% | [2] -0.6% | [3] -18.4% | [4] -8% | [5] -5.75% | [6] -7.75%

CC(C)N(C(=O)c1ncccc1C(=O)c1ccccn1)C(C)C
inactive: [1] -11.4% | [2] -5.65% | [3] -4.75% | [4] -5.2% | [5] -5.85% | [6] -5.05%

O=C1N(c2cccc(F)c2)C(=O)N1c1cccc(F)c1
inactive: [1] 27.4% | [2] 3.3% | [3] -9.1% | [4] 13.2% | [5] -1.1% | [6] 5.5%

Source: PubChem BioAssay (NCI)
